Source: PubChem BioAssay (National Center for Advancing Translational Sciences (NCATS))
ELG1 repair inh – ELG1-dependent DNA repair inhibition; HEK293T ELG1-luciferase reporter, luminescence, 16 h; DNA damage induced by 5-fluorouridine; Potency, µM (doses to about 46.1 µM), for inactives: at the highest dose activity change, negative = inhibition, actives largely listed as inhibitors; 330,000 tested, 2.3% active; further: on the % scale 0 is the no-effect control and ±100 the full control effect; nearly all actives have a fitted effect of over 55% in size
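In this reporter screen, reduction of luminescence relative to DMSO vehicle indicated activity. Compounds and 5-fluorouridine were added together to 2,000 cells per well, incubated for 16 hr at 37 °C, then developed with ONE-Glo.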
SMN2 splice enh – SMN2 splice variant enhancement; AID 1458; Potency, µM (titrated, usually from 46.1 µM), inactives show at the highest dose activity change, positive = activation, usual class: activators; 210,000 tested, 2.8% active; HEK293 SMN2-luciferase splicing reporter, luminescence, 30-36 h; further: % of control where 0% means no effect; nearly all actives have a fitted effect of over 55% in size
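qHTS luciferase splicing reporter: luminescence rises when SMN2 exon 7 is included in transfected HEK293 cells. Compound exposure lasted 30-36 h at 37C, with 4.5 mM final sodium butyrate as control, followed by a ONE-Glo read.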
FLuc modulator – firefly luciferase modulation, counter-screen for miR-21 project; AID 588342; purified FLuc, Km substrates, luminescence inhibition; 360,000 tested, 6.9% active; Potency, µM (doses to about 57.5 µM), for the others: at the highest dose activity change, negative = inhibition, most hits filed as inhibitors;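 further: plate controls were vehicle for no effect and reference inhibitor for full effect; nearly all actives have a fitted effect of over 55% in size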
Target sequence (P08659 whole entry, looked up): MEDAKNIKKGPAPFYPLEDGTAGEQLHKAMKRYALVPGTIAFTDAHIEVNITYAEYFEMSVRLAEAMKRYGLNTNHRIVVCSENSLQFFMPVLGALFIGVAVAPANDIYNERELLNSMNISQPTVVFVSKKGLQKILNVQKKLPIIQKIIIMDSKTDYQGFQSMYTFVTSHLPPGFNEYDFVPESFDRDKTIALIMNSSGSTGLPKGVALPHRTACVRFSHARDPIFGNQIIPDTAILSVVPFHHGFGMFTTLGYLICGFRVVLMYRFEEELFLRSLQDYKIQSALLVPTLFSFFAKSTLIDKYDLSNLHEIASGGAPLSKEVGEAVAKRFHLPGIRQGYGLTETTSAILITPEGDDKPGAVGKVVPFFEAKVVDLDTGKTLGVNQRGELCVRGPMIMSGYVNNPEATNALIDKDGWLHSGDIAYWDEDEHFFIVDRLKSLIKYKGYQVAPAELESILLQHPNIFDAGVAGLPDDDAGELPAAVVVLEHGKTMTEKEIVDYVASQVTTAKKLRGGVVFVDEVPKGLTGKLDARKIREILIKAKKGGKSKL
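Purified P. pyralis luciferase, 10 nM final, with Km-level 10 uM D-luciferin and 10 uM ATP in 50 mM Tris acetate pH 7.5, 10 mM Mg acetate, 0.01% Tween-20, 0.05% BSA; 6-point qHTS titration about 60 µM downward; luminescence read.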
Rab9 promoter act – activators of Rab9 promoter. Huh7 Rab9 promoter-luciferase reporter, luminescence, 24 h. Potency, µM (top dose mostly 9.22 µM), inactives show at the top dose activation, negative = inhibition, actives largely listed as activators. 320,000 tested, 2.8% active. AID 485297; further: % of control where 0% means no effect; nearly all actives have a fitted effect of over 60% in size
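Huh7 reporter line, Rab9 promoter upstream of luciferase. Compound exposure 24 h at 37 °C in reduced-serum medium with 10% FBS. Read-out: luminescence.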
ELG1 genotox – inducers of genotoxicity in HEK293T ELG1-luciferase cells; HEK293T ELG1-luciferase reporter, luminescence, 16 h; Potency, µM (series often up to 46 µM), inactives show at the top dose activity change, positive = activation, most hits filed as activators; 330,000 tested, 1.3% active; AID 504466; further: % of control where 0% means no effect; nearly all actives have a fitted effect of over 60% in size
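HEK293T cells expressing luciferase-tagged ELG1 were exposed to compound or DMSO vehicle for 16 hr at 37 °C and 5% CO2. Luciferase activity was then measured with ONE-Glo after 30 min at room temperature.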
NPC1 promoter act – NPC1 promoter activation; Huh7 NPC1 promoter luciferase reporter, 24 h; Potency, µM (titrated, usually from 9.22 µM), for inactives: at the top dose activation, hits mostly activators; 320,000 tested, 2.4% active; further: % of control where 0% means no effect; nearly all actives have a fitted effect of over 60% in size
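Stable NPC1-promoter luciferase Huh7 line; cpd (DMSO) 24 h, 37 °C, 5% CO2; Amplite luciferase reagent 10 min RT; luminescence readout. qHTS format.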
The depositor's hits bear a star; ? = inconclusive; · = not tested or not shown; [ ] = remark or other dose. This is a sample that favours compounds with a hit; in the whole collection about 9.4% have one here. The call rests on the fitted dose curve; in most records, active means well fitted curve in the direction sought with a large enough effect; inconclusive means small, poorly fitted or top-dose-only effect, or another doubt; inactive means no such curve, though single readings can be large; an effect the other way counts as inactive or inconclusive. Potency means the concentration at half of the fitted maximal effect.

SMILES	ELG1 repair inh	SMN2 splice enh	FLuc modulator	Rab9 promoter act	ELG1 genotox	NPC1 promoter act
O=C(NCCc1ccccc1)c1cccc(N2CCCC2=O)c1	?	·	2.1µM*	0.32µM*	?	0.5µM*
Cc1ccc(-n2ncc(C(=O)N3CCN(Cc4ccccc4)CC3)c2C2CCN(C(=O)OC(C)(C)C)CC2)c(C)c1	·	·	6%	·	·	·
COc1ccc(/C=C/C(=O)NC(=S)NNC(=O)c2ccco2)cc1	-28%	-1%	-15%	-2%	1%	-8%
Cc1cccc(Nc2ncc3c(n2)CC(C)CC3=O)c1 (configuration not stated)	?	11µM*	9.5µM*	3.5µM*	4.6µM*	3.5µM*
CC(=O)Nc1ccc2nc(-c3ccccc3)cn2c1	?	2.5µM*	2.1µM*	1.1µM*	5.8µM*	1µM*
CC(=O)NS(=O)(=O)c1ccc(NC(=O)CSc2ccccc2)cc1	9%	·	8%	-1%	0%	-1%
CCC1CSC(Nc2ccc(C(=O)/C=C/c3ccc(Oc4ccccc4)cc3)cc2)=N1 (configuration not stated)	-10%	-66%	13µM*	-6%	9%	0%
CCOC(=O)c1c(Nc2ccc(C)c(C)c2)nnc(-c2ccccc2)c1-c1ccccc1	·	-22%	-11%	·	·	·
COc1ccc(Cl)cc1C(=O)NCc1ccco1	?	·	-6%	-1%	2%	2%
Cc1cc(C)c2nc(SCC(=O)N3CC(=O)Nc4ccccc43)c(C#N)cc2c1	?	-58%	12µM*	-31%	12%	-19%
Cc1nc(N2CCCCC2)c2sc(=S)n(C)c2n1	4%	-116%	1%	-11%	21µM*	-1%
Cc1ccc(NC(=O)C2(C)Cc3ccccc3C(=O)O2)c(C)c1 (configuration not stated)	·	2%	4%	·	·	·
O=C(c1cc(-c2ccccc2)nc2ccccc12)N1CCN(c2ccccc2O)CC1	13µM*	·	11µM*	24%	-22%	11%
Cc1cccc(N2CCN(c3ncnc4onc(-c5ccc(F)cc5)c34)CC2C)c1 (configuration not stated)	·	·	0%	·	·	·
Cc1ccc(S(=O)(=O)N2CCC(C(=O)O)(c3ccccc3)CC2)cc1	·	11%[9.22 µM]	·	·	·	·
Oc1ccc2cccnc2c1	-1%	0%	2%	-3%	-2%	1%
CC(C)c1ccc(NC(=S)NNC(=O)c2cccnc2)cc1	18%	-16%	11µM*	15%	9%	-3%
CCCn1c(/C=C/c2cc[n+](C)cc2)nc2ccccc21	-4%	·	-1%	-2%	-2%	-5%
c1ccc(-c2nc3ccccc3[nH]2)cc1	?	·	7.6µM*	1.6µM*	?	3.5µM*
O=C(N/N=C/c1ccc(OCc2ccccc2)cc1)c1ccncc1	?	16µM*	-10%	-3%	?	-5%
CCOc1ccc(NC(=O)CCCn2c(C)c3cnn(-c4ccccc4)c(=O)c3c2C)cc1	·	-6%	-2%	·	·	·
CC(C)NC(=O)c1cc2c(Cl)nc3ccccc3c2s1	·	-16%	-17%	·	·	·
CCOc1cccc(C(=O)Nc2cc(-c3ccc(C)cc3)no2)c1	·	29%	-2%	·	·	·
COc1ccc(NC(=O)CSc2nnc(NC(=O)c3ccc(S(=O)(=O)N4CCOCC4)cc3)s2)cc1	?	?	2.7µM*	8%	?	13%
COc1cc2c(cc1OC)CN(c1ccc(C(F)(F)F)cn1)CC2	?	·	17µM*	17%	?	27%
SMILES	ELG1 repair inh	SMN2 splice enh	FLuc modulator	Rab9 promoter act	ELG1 genotox	NPC1 promoter act
CC(C)C(NC(=O)c1ccccc1)C(=O)OCC(=O)N1CCCCC1 (configuration not stated)	-2%	·	-16%	-8%	-1%	0%
O=C(Nc1cccnc1)c1cc(-c2ccccc2O)on1	0%	·	1.3µM*	-4%	-2%	0%
CC(=O)Nc1ccc(NC(=O)c2ccc(OCc3c(C)noc3C)cc2)cc1	0%	·	·	·	7%	·
COc1cc(C(=O)Nc2cccc(C)c2C)c(Br)c(OC)c1OC	-12%	0%	-2%	-10%	-7%	-5%
O=C1C(C2=C(O)c3ccccc3C2=O)=Nc2ccccc21	19%	-11%	1.9µM*	-28%	-3%	-19%
CCCCOc1ccc(C(=O)NCC2(N3CCN(C)CC3)CCCCC2)cc1	·	·	0%	·	·	·
CC(C)(C)c1c2c(c(C(C)(C)C)c3c1OCN(Cc1ccccc1)C3)OCN(Cc1ccccc1)C2	·	-8%[9.22 µM]	·	·	·	·
Cc1ccc2c(c1)NC(=O)CC(c1ccccc1)=N2	?	?	12µM*	?	13%	10%
C/C(=N/NC(=O)c1cc(C)[nH]n1)c1ccco1	?	·	21µM*	4µM*	?	?
COc1cc(C(=O)OCC(=O)NCc2ccc(F)cc2)cc(NC(=O)c2cccs2)c1OC	21µM*	-14%	?	-1%	0%	2%
CCc1ccc(CN(C)C(=O)c2cc(COc3cccc4cnccc34)on2)cc1	?	·	-2%	-32%	-9%	-28%
Cc1cc(Cl)ccc1OCc1cn2cccnc2n1	?	13µM*	12µM*	3.2µM*	?	3.5µM*
CC(C)OCCCN1C(=O)c2[nH]nc(-c3ccccc3O)c2C1c1ccc(OCc2ccccc2)cc1 (configuration not stated)	·	-16%	3%	·	·	·
CCc1ccc(Nc2nnc(SCC(=O)Nc3cccc(S(=O)(=O)NC4=NCCCCC4)c3)s2)cc1	?	13µM*	0.48µM*	?	-10%	?
COC[C@H]1O[C@@H](c2c(OC)cc(OC)cc2OC)[C@H](OC)[C@@H](OC)[C@@H]1OC	·	6%	·	·	·	·
Cc1c(C(=O)N(C)C)sc2c1c(=O)n(-c1ccc(Cl)c(Cl)c1)c(=O)n2CC(=O)Nc1ccc(Br)cc1F	·	·	1%	·	·	·
Cc1ccc(OCC(=O)OCc2cc(=O)n3ccsc3n2)cc1C	·	·	2%	·	·	·
